# This is part of a sample that, as a whole, favours compounds with a hit. Of some 83,000 tested, about 20% had one in any assay.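 How to read the values: 0–100, growth inhibition (40 = 60% inhibited); 0, no net growth; -100 to 0, cell death (-40 = 40% of starting cells died; -100 = all dead).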 Calls of active or inactive are those of the source.
# Tested on: TK-10 renal
# Assay: NCI-60 one-dose screen, 48 h (100 = growth as untreated, 0 = no growth, -100 = all killed)
# Conditions: 10 µM unless noted
# Experimental: Growth inhibition of the TK-10 human tumor cell line is measured as a screen for anti-cancer activity. Cells are grown in 96 well plates and exposed to the test compound for 48 hours. Compounds are tested at a single concentration, which is 10^-5 M for most compounds. The reported endpoint is percent growth (GI% or GIPRCNT), where numbers from 0 - 100% represent growth inhibition, and numbers from -100% - 0 represent cell death. For example, a value of 40 represents 60% growth inhibition. A value of 0 means no net growth occurred over the course of the experiment. A value of -40 indicates 40% of cells at the beginning of the experiment died by the end of the experiment. A value of -100 means all cells are dead at the end of the experiment.
# NCI-60 Human Tumor Cell Lines Screen was performed using the standard one-dose NCI protocol, which is described in more detail at https://dtp.cancer.gov/discovery_development/nci-60/default.htm.
# Compounds with GIPRCNT values below 10 were considered active. Activity score was based on GIPRCNT using the following formula: […]
# Score is 0 for GIPRCNT values of 100 or above, 50 for GIPRCNT values of 0, and 100 for GIPRCNT values of -100.
row,Compound,growth
1,COc1ccc([C@H]2C(C(=O)c3ccc(Cl)cc3)C3(N[C@@H]2c2ccccc2)C(=O)Nc2ccccc23)cc1 (stereo not given in full),43.4% (inactive)
2,C=CC(=O)N1CCN(c2ccc3nc4c(nc3c2C(F)(F)F)C(=O)c2ncccc2C4=O)CC1,111% (inactive)
3,OC1CCC(Cn2c(C(F)(F)F)cc3c(Cl)ncnc32)CC1 (stereo not given),105% (inactive)
4,COc1sc(/C=N/NC(=O)c2[nH]c3ccc(Br)cc3c2-c2ccccc2)cc1Cl,9.67% (active)
5,COc1ccc2c(c1)C(Sc1ccc(F)cc1)c1c(nc(N)c(C#N)c1N)O2 (stereo not given),103% (inactive)
6,Cn1cc(-c2cc(N)n3nc(-c4c[nH]c5ccc(F)cc45)cc3n2)c2cc(Br)cnc21,90.9% (inactive)
7,COc1ccc(NC(=O)Cn2c(/C=C/c3ccc([N+](=O)[O-])cc3)nc3ccccc3c2=O)cc1,25.5% (inactive)
8,COc1ccc(NC2=C(I)C(=O)C(C)=C(C)C2=O)cc1,155% (inactive)
9,CCOC(=O)/C(F)=C/C1CC1C1CCN(C(=O)OC(C)(C)C)CC1 (stereo not given),104% (inactive)
10,CCCCNc1ccc2c3c(cccc13)C(=O)N(NCC(O)COc1ccc3c(C)cc(=O)oc3c1)C2=O (stereo not given),153% (inactive)
11,N/C(=N\c1nc2ccc([N+](=O)[O-])cc2s1)NC(=O)Nc1ccccc1Cl,17.8% (inactive)
12,Cn1cc(Nc2ncnc(-c3ccc(N4CCCC4)c(C#N)c3)n2)cn1,66.2% (inactive)
13,Cc1ccc(C(=O)Nc2ccc(-n3ccnc3)c(C(F)(F)F)c2)cc1C#Cc1cnc2cccnn12,23% (inactive)
14,COc1c(B(O)O)cc(F)cc1-c1nc2ccc3[nH]ncc3c2c2c1COCC2,14.2% (inactive)
15,FC(F)(F)c1cc2c(Cl)ncnc2n1CCN1CCOCC1,102% (inactive)
16,O=C1Nc2cc(-c3ccc(NS(=O)(=O)c4ccc(-c5ccccc5)cc4)cc3)ccc2/C1=C/c1ccc[nH]1,49% (inactive)
17,CC(=O)c1ccc2c(N)c(C(=O)Nc3ccc(C(F)(F)F)cc3)sc2n1,67% (inactive)
18,COc1ccc(/C=C/c2nc3ccccc3c(=O)n2CC(=O)Nc2ccccc2)cc1,-9.9% (active)
19,COc1cncc(-c2ccc3ncnc(N4CCc5ccc(Cl)cc54)c3c2)c1,8.96% (active)
20,O=C(N/N=C/c1ccoc1)c1[nH]c2ccc(Br)cc2c1-c1ccccc1,-82.5% (active)

row,Compound,growth
1,N#C/C(=C/c1ccc([N+](=O)[O-])cc1)c1nnc(NC(=O)c2ccc(-n3c(=O)[nH]c4ccccc4c3=O)cc2)s1,108% (inactive)
2,COc1ccc(-c2nc3ccc(-c4nnc(SCc5ccccc5)o4)cc3[nH]2)cc1,-35.3% (active)
3,CC1=C(C)C(=O)C(NCCN2CCOCC2)=C(Br)C1=O,150% (inactive)
4,COc1ccc(NC(=O)Cn2c(/C=C/c3cccc(Br)c3)nc3ccccc3c2=O)cc1,-39.4% (active)
5,Oc1ccc(F)c(Nc2nc(SCCN3CCOCC3)nc3c2cnn3CC(Cl)c2ccc(Br)cc2)c1 (stereo not given),68.6% (inactive)
6,CN1CCc2c(sc3ncnc(N/N=C/c4cccc(Cl)c4Cl)c23)C1,72.7% (inactive)
7,FC(F)(F)c1cc2c(Cl)ncnc2n1CCC1CCOCC1,98.3% (inactive)
8,COc1ccc(Nc2ncnc3sc4c(c23)CCN(Cc2ccccc2)C4)cc1,109% (inactive)
9,COc1ccc2[nH]c(=O)c(CSc3ccccc3Nc3nccc(-c4ccc(Cl)cc4)n3)cc2c1,90.3% (inactive)
10,Cn1cc(-c2cc(N)n3nc(-c4c[nH]c5ccccc45)cc3n2)c2cc(F)ccc21,50.6% (inactive)
11,Cn1cc(-c2cc(N)n3nc(-c4c[nH]c5ccccc45)cc3n2)c2cc(Cl)ccc21,-90.2% (active)
12,O=[N+]([O-])c1cccc(-c2nnc3c(/C=C/c4ccc(F)cc4)nc4ccccc4n23)c1,121% (inactive)
13,O=C(N/N=C/c1ccsc1)c1[nH]c2ccc(Br)cc2c1-c1ccccc1,-13.3% (active)
14,O=C(N=Nc1c(O)[nH]c2ccc(Br)cc12)c1ccc2nc(-c3ccc(Cl)cc3)[nH]c2c1,54.3% (inactive)
15,O=c1ccc(Cn2c(C(F)(F)F)cc3c(Cl)ncnc32)c[nH]1,111% (inactive)
16,Cc1cnc2ccc(Oc3ccccc3-c3ccccc3)nn12,106% (inactive)
17,CCOc1ccc(-c2cc(-c3cc(C(C)C)c(O)cc3C)nn2-c2ccc(S(N)(=O)=O)cc2)cc1,84.2% (inactive)
18,O=C(c1ccc(Cl)cc1)C1[C@H](c2ccccc2Cl)[C@@H](c2ccccc2)NC12C(=O)Nc1ccccc12 (stereo not given in full),12.1% (inactive)
19,CCCCCCCCCc1ccc(C(=O)Nc2cc(C)ccc2C(=O)OC)cc1,121% (inactive)
20,O=S(=O)(c1nc(-c2ccc(Br)cc2)oc1-c1ccc(Cl)cc1)N1CCCC(O)C1 (stereo not given),102% (inactive)

# Reference: PubChem BioAssay (NCI)
